High-throughput results as filed in PubChem.
Shown are actives, neighbours in structure and some others; about 0.27% of the full set was active somewhere.
MBNL1 CUG block = MBNL1-poly(CUG) RNA binding inhibition; TR-FRET MBNL1-His/biotin-(CUG)12 binding, 665/545 ratio; 280,000 compounds, 0.036% hits; AID 2675; Potency, µM (series often up to 57.5 µM), for the others: at the highest dose activity change, negative = inhibition, usual class: inhibitors; Q9NR56; active = well fitted inhibition curve with a large enough effect in the signal ratio, with a control signal flat, not every such curve was filed as active; inconclusive = small, poorly fitted or top-dose-only effect, or effect the other way, or a change in a side signal; inactive = no such curve, though single readings can be large or run the other way; the % refers to the signal ratio; also: % is scaled to controls: 0 for no effect and ±100 for the full control effect
Target sequence (Q9NR56 whole entry, looked up): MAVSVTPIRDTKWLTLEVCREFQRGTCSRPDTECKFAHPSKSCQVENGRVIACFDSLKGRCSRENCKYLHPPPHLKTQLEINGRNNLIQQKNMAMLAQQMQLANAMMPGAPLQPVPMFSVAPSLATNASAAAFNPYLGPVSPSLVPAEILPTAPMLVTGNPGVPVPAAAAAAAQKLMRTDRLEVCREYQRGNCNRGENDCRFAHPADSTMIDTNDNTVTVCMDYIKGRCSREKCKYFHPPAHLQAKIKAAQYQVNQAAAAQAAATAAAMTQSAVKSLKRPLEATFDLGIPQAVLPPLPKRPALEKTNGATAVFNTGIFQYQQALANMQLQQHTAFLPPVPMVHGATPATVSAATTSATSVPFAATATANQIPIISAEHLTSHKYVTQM
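Compounds (final 92 nM to 58 uM) are added to His-tagged MBNL1 and biotin-(CUG)12, then terbium anti-His antibody and streptavidin-XL665 (5 nM final). After 60 min at room temperature, the 665/545 nm ratio is read.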
B2AR arrestin = agonists driving beta-arrestin recruitment to human beta2-adrenergic receptor. P07550. beta-arrestin recruitment to beta2AR, cell-based reporter. Potency, µM (series often up to 46.1 µM), without a hit: top-dose activation, actives largely listed as activators. 330,000 compounds, 0.02% hits. AID 492947;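 also: 0% = DMSO controls and full agonism = EC100 isoproterenol or metaproterenol; nearly all actives have a fitted effect of over 65% in size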
Tb PFK inh-1 = inhibitors of T. brucei phosphofructokinase | O15648 | T. brucei PFK, ADP-Glo luminescence | Potency, µM (top dose mostly 57.5 µM), inactives show top-dose activity, negative = inhibition, usual class: inhibitors | 330,000 compounds, 0.17% hits | AID 485367;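 also: 0% = uninhibited 1x PFK enzyme wells and -100% = no-enzyme wells; nearly all actives have a fitted effect of over 60% in size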
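Compounds were pin-transferred as a titration series up to 57 uM into substrate buffer (0.5 mM F6P, 0.1 mM ATP, pH 8.0), then 1.25 nM PFK was added and reactions ran 45 min before ADP-Glo detection.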
BCR signal inh = blocks chronic active B-cell receptor signaling; ABC-DLBCL IkBa-CBG/CBR reporter, luminescence ratio, 4 h; 340,000 compounds, 0.05% hits; Potency, µM (top dose mostly 46.1 µM), for the others: top-dose activity change, negative = inhibition, hits mostly inhibitors; AID 493014; active = well fitted inhibition curve with a large enough effect in the signal ratio, with a control signal flat, not every such curve was filed as active; inconclusive = small, poorly fitted or top-dose-only effect, or effect the other way, or a change in a side signal; the % refers to the signal ratio;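 also: plate controls were basal doxycycline-induced cells for no effect and cells given 10 µM MG132 for full effect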
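Compounds up to 46 uM were incubated four hours with TMD8 cells whose green CBG68 luciferase is fused to IkappaBalpha; red CBR luminescence normalised the signal, and concentration-effect curves were fitted to fusion, red and ratio data.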
TbPFK ATP = orthogonal confirmation of T. brucei phosphofructokinase inhibitors; shares compounds with Tb PFK inh-1; Tb PFK enzyme, ATP depletion, Kinase-Glo Plus luminescence; Potency, µM (highest dose often 57.5 µM), without a hit: at the highest dose inhibition; 1,100 compounds, 47% hits; calls by dose curve; also: nearly all actives have a fitted effect of over 60% in size
Tb PFK inh-2 = T. brucei PFK enzyme inhibition, hit validation; AID 504637; purified T. brucei PFK, ADP-Glo luminescence, 45 min; shares compounds with Tb PFK inh-1; 1,100 compounds, 41% hits; Potency, µM (titrated, usually from 57.5 µM), for inactives: at the highest dose activity change, negative = inhibition, hits mostly inhibitors;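 also: plate controls were full PFK enzyme control for no effect and no enzyme control for full effect; nearly all actives have a fitted effect of over 60% in size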
* marks the source's active call; other numbers are inactive results; ? = inconclusive; / = no result given. Unless noted, calls follow the shape of the dose curve; as a rule, active = well fitted curve in the direction sought with a large enough effect; inconclusive = small, poorly fitted or top-dose-only effect, or another doubt; inactive = no such curve, though single readings can be large; an effect the other way counts as inactive or inconclusive. Potency is read from the fitted curve at half-maximal effect.

SMILES	MBNL1 CUG block	B2AR arrestin	Tb PFK inh-1	BCR signal inh	TbPFK ATP	Tb PFK inh-2
Cc1ccc(CC(=O)Nc2ccc(S(=O)(=O)N3CCOCC3)cc2)cc1	-5.0%	0.3%	-10.7%	6.9%	/	/
CC1(C)N=C(N)N=C(N)N1c1ccc(Oc2ccc(Cl)cc2)c(Cl)c1	-8.6%	0.4%	2.1%	-12.5%	/	/
CCOc1cc(/C=C/c2nc3cc(C)c(C)cc3s2)ccc1OCC(=O)N1CCOCC1	/	-1.8%	0.4%	-0.3%	/	/
CN1CCc2nc3sc(C(=O)C45CC6CC(CC(C6)C4)C5)c(N)c3cc2C1	?	0.0%	?	-1.7%	-33.8%	?
CC1(C)CC(=O)C(C(C2=C(O)CC(C)(C)CC2=O)c2cccc(O)c2)C(=O)C1 (stereo not given)	-7.9%	-0.3%	0.0%	10.3%	/	/
COc1ccccc1NS(=O)(=O)c1cc(NC(=O)c2ccc(Cl)nc2)ccc1N1CCCC1	/	-0.4%	16.9µM*	3.5%	4.78µM*	6.01µM*
CC/C(=N/Nc1cccc(Cl)c1)c1cnnc(SC)n1	2.8%	-2.5%	?	0.2%	?	?
CN(C)S(=O)(=O)c1ccc(N2CCCC2)c(C(=O)NNC(=O)c2ccccc2)c1	/	0.1%	-5.6%	1.5%	/	/
COc1ccc(NCc2ccc([N+](=O)[O-])s2)cc1	?	5.3%	?	-1.1%	13.5µM*	26.9µM*
O=C(O)c1ccc(Nc2ncnc3c2cnn3Cc2ccccc2)cc1	-8.5%	-1.1%	?	-7.4%	?	?
CCc1nnc(NC(=O)CSc2nc(C)c3c(c2C#N)CCCC3)s1	40.2%	-1.1%	?	-8.2%	-17.9%	16.2%
COC(=O)C1CCN(C(=O)c2cc(-c3ccco3)nc3ccccc23)CC1	/	-0.2%	2.69µM*	7.6%	?	-25.5%
ClC(Cl)(c1nnnn1-c1ccccc1)c1nnnn1-c1ccccc1	/	0.1%	10.7µM*	-0.2%	3.38µM*	10.7µM*
CCc1noc(C)c1C(=O)OCC(=O)Nc1nc(-c2ccc(F)c(F)c2)cs1	/	-0.2%	-4.7%	5.7%	/	/
COc1cc(CNc2cccc(F)c2)cc(Br)c1O	0.9%	0.3%	1.7%	-5.8%	/	/
Cc1ccccc1OCc1nc2ccc(S(=O)(=O)N3CCOCC3)cc2[nH]1	-0.2%	0.1%	-10.9%	-19.4%	/	/
O=[N+]([O-])c1ccc(CNc2ccc(F)cc2)s1	?	0.4%	16.9µM*	-3.8%	7.57µM*	9.53µM*
O=C(N/N=C\C=C\c1ccc2c(c1)OCO2)C1COc2ccccc2O1 (stereo not given)	37.2%	-0.5%	26.9µM*	-0.4%	16.9µM*	21.3µM*
Cc1ccc(S(=O)(=O)Oc2ccc(/C=N/N=C3/NC(=O)C(CC(=O)O)S3)cc2)cc1 (stereo not given)	13.3%	0.1%	4.0%	-2.9%	/	/
Cc1ccc(N/N=C/c2c(C)c(C#N)c(=O)n(C)c2O)cc1C	?	0.1%	?	6.5%	6.4%	-2.6%
COc1cc(C(=O)NCCCN2CCCC2=O)cc(Br)c1OCc1ccccc1	/	-0.2%	-4.5%	9.9%	/	/
CN(C)S(=O)(=O)c1ccc(NC(=O)C2COc3ccccc3O2)cc1 (stereo not given)	-18.4%	-0.2%	19µM*	-0.4%	12µM*	26.9µM*
S=C(NCc1ccc(Cl)cc1)Nc1ccncc1	-3.7%	-0.2%	8.49µM*	-5.6%	7.57µM*	12µM*
O=S(=O)(c1ccc(NC(=S)NCc2ccc(F)cc2)cc1)N1CCOCC1	0.0%	-0.4%	23.9µM*	-9.1%	12µM*	30.1µM*
C=C(C)C(=O)Nc1cccc(C2=NOC3(C2)C[C@@H](C(N)=O)N(C(=O)c2ccc(OC)cc2)C3)c1 (stereo not given in full)	-26.3%	-0.4%	1.9µM*	-6.8%	0.169µM*	0.239µM*
COc1ccccc1C(=O)Nc1ccc2c(c1)C(=O)NC2=O	54.5%	-1.3%	23.9µM*	?	19µM*	?
O=C(CCC(=O)N1CCOc2ccc(Cl)cc21)NCCN1CCOCC1	8.8%	-0.1%	?	-4.6%	?	?
COc1ccc(N2CC(NC(=O)COc3ccccc3C)CC2=O)cc1OC (stereo not given)	/	/	/	-6.5%	/	/
Cc1nc(Cc2nnc(SCC(=O)N3CCN(c4ccc(F)cc4)CC3)o2)cs1	/	-0.2%	0.0%	-0.6%	/	/
